Experimental findings from PubChem BioAssay (NCI) are described below.

Among the test systems are NCI-H23 lung; NCI-H226 lung; NCI-H322M lung; HOP-62 NSCLC; NCI-H460 lung; HOP-92 NSCLC; NCI-H522 lung; A549/ATCC NSCLC; 786-0 renal; COLO 205 colon.
What all share (experiment): NCI-60 one-dose screen, 48 h (100 = growth as untreated, 0 = no growth, -100 = all killed)
Details in all cases: 10 µM unless noted

SMILES strings stand for the structures. About 83,000 compounds went through this panel and 20% of them were active in at least one assay; those are over-represented in the sample as a whole.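 Activity criterion: percent growth below 10, measured after cells in 96-well plates were exposed to a single compound concentration for 48 hours.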 Unmarked numbers belong to inactive results. Calls of active or inactive are those of the source.

As for `C[C@]12CC[C@H]3[C@@H](C[C@@H]4SC(Nc5ccccc5)=N[C@@]45CC(O)CC[C@]35C)[C@@H]1CCC2O` (stereo not given in full), the growth in the assay on NCI-H23 lung was 67.3%; in the assay with NCI-H226 lung, 63.9%; in the assay with NCI-H322M lung, 78.4%; in the assay with HOP-62 NSCLC it was 34.2%; in the assay with NCI-H460 lung, 6.06% (active); in the assay with HOP-92 NSCLC it was 104%. Besides, the growth in the assay with NCI-H522 lung was 25.8%; with A549/ATCC NSCLC, 57.1%; with 786-0 renal, -49.7% (active); in the assay with COLO 205 colon, 57.1%.

Consider `CCOC(=O)CCN(C)C1=Nc2ccc(Cl)cc2C(c2ccccc2)=[N+]([O-])C1`, for which the growth was 101% in the assay on NCI-H23 lung; 104% with NCI-H226 lung; 98.4% in the assay with NCI-H322M lung; 96.6% with HOP-62 NSCLC; 106% with NCI-H460 lung; 98.6% in the assay on HOP-92 NSCLC. The growth with NCI-H522 lung is 70.9%; in the assay on A549/ATCC NSCLC it was 100%; in the assay with 786-0 renal, 117%; in the assay on COLO 205 colon, 129%.

As to `CC(=O)O[C@H](C[C@H](C(C)C)N(C)C(=O)[C@@H](NC(=O)[C@H]1CCCCN1C)C(C)C)c1nc(C(=O)N[C@@H](Cc2ccccc2)C[C@H](C)C(=O)O)c(C(C)C)s1`, the growth is 22.9% in the assay on NCI-H23 lung; 58.9% with NCI-H226 lung; 35.8% in the assay on NCI-H322M lung; 20% in the assay on HOP-62 NSCLC; 6.51% (active) in the assay on NCI-H460 lung; 51.5% with HOP-92 NSCLC. Further, the growth in the assay with NCI-H522 lung is -21.1% (active); in the assay on A549/ATCC NSCLC, 8.67% (active); in the assay with 786-0 renal, 16%; in the assay on COLO 205 colon it was -60% (active).

Consider `C[C@]12CC[C@H]3[C@@H](CC[C@]4(O)C[C@@H](O[C@@H]5O[C@H](CO)[C@@H](O[C@@H]6OC[C@@H](O)[C@H](O)[C@H]6O)[C@H](O)[C@H]5O)CC[C@]34C=O)[C@@]1(O)CC[C@@H]2C1=CC(=O)OC1`, for which the growth in the assay on NCI-H23 lung is -37.1% (active); with NCI-H226 lung it was -2.96% (active); in the assay with NCI-H322M lung, -13.2% (active); in the assay with HOP-62 NSCLC, -68.4% (active); in the assay on NCI-H460 lung, -9.57% (active); in the assay with HOP-92 NSCLC, 43.7%. Further, the growth was -35.2% (active) with NCI-H522 lung, -89.8% (active) with A549/ATCC NSCLC, 0.0388% (active) in the assay with 786-0 renal and 17.8% with COLO 205 colon.

`O=C1C(=Cc2cn(Cc3ccccc3)c3ccccc23)C(=O)N(Cc2ccccc2)C(=O)N1Cc1ccccc1`: the growth was 87.8% in the assay with NCI-H23 lung; -49.4% (active) in the assay on NCI-H226 lung; 105% in the assay with NCI-H322M lung; 85.5% in the assay with HOP-62 NSCLC; 36% in the assay with NCI-H460 lung; 90.9% in the assay with HOP-92 NSCLC. Further, the growth is 87.6% in the assay on NCI-H522 lung, 80.1% with A549/ATCC NSCLC, 93.3% in the assay with 786-0 renal and 26.4% in the assay on COLO 205 colon.

On to `CC(=O)/C=C/c1ccc2c(c1)OCO2`, for which the growth was 95.4% in the assay with NCI-H23 lung; 95.2% in the assay on NCI-H226 lung; 104% in the assay on NCI-H322M lung; 102% in the assay on HOP-62 NSCLC; 107% in the assay on NCI-H460 lung; 89% in the assay with HOP-92 NSCLC. Besides, the growth with NCI-H522 lung was 84.7%; with A549/ATCC NSCLC, 95.2%; with 786-0 renal it was 99%; with COLO 205 colon it was 107%.

For `COc1ccc(N(CC(=O)NCCC[Te]c2ccccc2)C(=O)CCSC2=C(C)C(=O)c3ccccc3C2=O)cc1`, the growth was -49.3% (active) in the assay with NCI-H23 lung; -54.8% (active) in the assay on NCI-H226 lung; 2.85% (active) with NCI-H322M lung; -46.4% (active) with HOP-62 NSCLC; -73.5% (active) in the assay with NCI-H460 lung; -49.8% (active) in the assay on HOP-92 NSCLC. Further, the growth in the assay on NCI-H522 lung is -41.2% (active); with A549/ATCC NSCLC, -52.4% (active); in the assay with 786-0 renal, -22.1% (active); with COLO 205 colon, -97.9% (active).

Turning to `CC(=O)O[C@H]1C(=O)[C@@]2(C)[C@H]([C@H](OC(=O)c3ccccc3)[C@]3(O)C[C@H](OC(=O)[C@H](OC(=O)OC[C@@H]4COC(C)(C)O4)[C@@H](NC(=O)c4ccccc4)c4ccccc4)C(C)=C1C3(C)C)[C@]1(OC(C)=O)CO[C@@H]1C[C@@H]2O`, the growth in the assay with NCI-H23 lung is 19.9%; in the assay on NCI-H226 lung, 60.4%; in the assay with NCI-H322M lung, 14.4%; in the assay on HOP-62 NSCLC it was 19.3%; in the assay with NCI-H460 lung it was 3.59% (active); with HOP-92 NSCLC, 64.6%. Further, the growth in the assay with NCI-H522 lung is 1.08% (active); in the assay with A549/ATCC NSCLC it was 11.9%; in the assay on 786-0 renal it was 19.4%; in the assay on COLO 205 colon it was -28.4% (active).

On to `CC[C@H](NC(=O)[C@H]1CCCCN1C)C(=O)N(C)[C@H](C[C@@H](OC(C)=O)c1nc(C(=O)N[C@@H](Cc2ccccc2)C[C@H](C)C(=O)O)cs1)C(C)C`, for which the growth with NCI-H23 lung is 23%; in the assay on NCI-H226 lung, 65.7%; in the assay on NCI-H322M lung, 46.6%; with HOP-62 NSCLC it was 25.4%; in the assay on NCI-H460 lung, 2.71% (active); in the assay with HOP-92 NSCLC it was 46%. Further, the growth in the assay with NCI-H522 lung is -19.9% (active); in the assay on A549/ATCC NSCLC it was 10.4%; in the assay with 786-0 renal, 10.8%; with COLO 205 colon, -54.5% (active).

Take `ClCCN(CCCl)c1ccc(/C=N/Nc2ncnc3nc[nH]c23)cc1`: the growth was 68.8% in the assay on NCI-H23 lung; 79% in the assay with NCI-H226 lung; 97.7% in the assay on NCI-H322M lung; 82% with HOP-62 NSCLC; 39.1% in the assay with NCI-H460 lung; 81.3% with HOP-92 NSCLC. The growth in the assay with NCI-H522 lung is 61%; in the assay on A549/ATCC NSCLC, 87.7%; in the assay on 786-0 renal, 80.2%; in the assay on COLO 205 colon it was 90.5%.
